Experimental data from PubChem BioAssay (NCATS).
Results filed as inconclusive are left out. A call without a number means that no potency is given here. Active and inactive are the calls of the source. Calls come from the whole dose curve; as a rule, active = well fitted inhibition curve with a large enough effect; inconclusive = small, poorly fitted or top-dose-only effect; inactive = flat fitted curve, though single readings scatter.

What was measured:
Assay in all cases: qHTS profiling for inhibitors of Plasmodium falciparum proliferation (AID 504749); note: nearly all actives have a fitted effect of over 60% in size
Details in all cases: P. falciparum in erythrocytes, SYBR Green DNA, 72 h; series mostly up to 28.7 µM
CP262 = test system: CP262
Summary of the method: (§1)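 Quantitative HTS: compounds pinned into medium, infected erythrocytes added (0.3% parasitemia, 2.5% hematocrit), 72 h culture at 37 C under 5% CO2. Saponin/Triton lysis with SYBR Green I, overnight RT, then fluorescence read.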

CP265 = test system: CP265
Summary of the method: as §1

CP266 = test system: CP266
Summary of the method: as §1

CP268 = test system: CP268
Summary of the method: as §1

CP269 = test system: CP269
Summary of the method: as §1

CP286 = test system: CP286
Summary of the method: as §1

CP291 = test system: CP291
Summary of the method: as §1

CP297 = test system: CP297
Summary of the method: as §1

CP305 = test system: CP305
Summary of the method: as §1

CP315 = test system: CP315
Summary of the method: as §1
Potency is the fitted concentration of half-maximal effect.

| SMILES | Potency (CP262) | Potency (CP265) | Potency (CP266) | Potency (CP268) | Potency (CP269) | Potency (CP286) | Potency (CP291) | Potency (CP297) | Potency (CP305) | Potency (CP315) |
| --- | --- | --- | --- | --- | --- | --- | --- | --- | --- | --- |
| O=C(O)c1cc(=O)[nH]c(=O)[nH]1 | inactive | inactive | inactive | inactive | inactive | inactive | inactive | inactive | inactive | inactive |
| O=NN(CCCl)C(=O)NC1CCCCC1 | inactive | inactive | inactive | inactive | inactive | inactive | inactive | inactive | inactive | inactive |
| NC(N)=NC(N)=NCCc1ccccc1 | inactive | inactive | inactive | inactive | inactive | inactive | inactive | inactive | inactive | inactive |
| CCOCC(O)COc1ccc(NC(=O)CC[S+](C)C)cc1 (stereo not given) | inactive | inactive | inactive | inactive | inactive | inactive | inactive | inactive | inactive | inactive |
| CC(C)Cn1cnc2c(N)nc3ccccc3c21 | inactive | inactive | inactive | inactive | inactive | inactive | inactive | inactive | inactive | inactive |
| CN(CCOc1ccc(CC2SC(=O)NC2=O)cc1)c1ccccn1 (stereo not given) | inactive | inactive | inactive | inactive | inactive | inactive | inactive | inactive | inactive | inactive |
| Nc1nc(N)c2nc(CNc3ccc(C(=O)NC(CCC(=O)O)C(=O)O)cc3)cnc2n1 (stereo not given) | inactive | inactive | inactive | inactive | inactive | inactive | inactive | inactive | inactive | inactive |
| CC(C)(C#N)c1cc(Cn2cncn2)cc(C(C)(C)C#N)c1 | inactive | inactive | inactive | inactive | inactive | inactive | inactive | inactive | inactive | inactive |
| CN1CCN(c2c(F)cc3c(=O)c(C(=O)O)cn(CCF)c3c2F)CC1 | inactive | inactive | inactive | inactive | inactive | inactive | inactive | inactive | inactive | inactive |
| CC(C)OC(=O)C(C(=O)OC(C)C)=C1SC=CS1 | inactive | inactive | inactive | inactive | inactive | inactive | inactive | inactive | inactive | inactive |
| Cc1cccc(Nc2ccncc2S(=O)(=O)NC(=O)NC(C)C)c1 | inactive | inactive | inactive | inactive | inactive | inactive | inactive | inactive | inactive | inactive |
| CC1=NN(c2ccccc2)C(=O)C1 | inactive | inactive | inactive | inactive | inactive | inactive | inactive | inactive | inactive | inactive |
| CNS(=O)(=O)Cc1ccc2[nH]cc(CCN(C)C)c2c1 | inactive | inactive | inactive | inactive | inactive | inactive | inactive | inactive | inactive | inactive |
| CCc1cc(C(N)=S)ccn1 | inactive | inactive | inactive | inactive | inactive | inactive | inactive | inactive | inactive | inactive |
| CCN(C)C(=O)Oc1cccc([C@H](C)N(C)C)c1 | inactive | inactive | inactive | inactive | inactive | inactive | inactive | inactive | inactive | inactive |
| Nc1ccc(S(=O)(=O)Nc2ccccn2)cc1 | inactive | inactive | inactive | inactive | inactive | inactive | inactive | inactive | inactive | inactive |
| C[C@]12C=CC(=O)C=C1CC[C@@H]1[C@@H]2C(=O)C[C@@]2(C)[C@H]1CC[C@]2(O)C(=O)CO | inactive | inactive | inactive | inactive | inactive | inactive | inactive | inactive | inactive | inactive |
| CC[C@H](NC(C)C)[C@H](O)c1ccc(O)c2[nH]c(=O)ccc12 | inactive | inactive | inactive | inactive | inactive | inactive | inactive | inactive | inactive | inactive |
| Nc1[nH]c(=O)ncc1F | inactive | inactive | inactive | inactive | inactive | inactive | inactive | inactive | inactive | inactive |

| SMILES | Potency (CP262) | Potency (CP265) | Potency (CP266) | Potency (CP268) | Potency (CP269) | Potency (CP286) | Potency (CP291) | Potency (CP297) | Potency (CP305) | Potency (CP315) |
| --- | --- | --- | --- | --- | --- | --- | --- | --- | --- | --- |
| COc1cc(NCc2ccc3nc(N)nc(N)c3c2C)cc(OC)c1OC | 169 nM (active) | 3.16 µM (active) | 4.26 µM (active) | 953 nM (active) | 3380 nM (active) | 178 nM (active) | 478 nM (active) | 426 nM (active) | 601 nM (active) | 849 nM (active) |
| O=P(O)(O)C(O)(Cc1cccnc1)P(=O)(O)O | inactive | inactive | inactive | inactive | inactive | inactive | inactive | inactive | inactive | inactive |
| Cc1nnc(NS(=O)(=O)c2ccc(N)cc2)s1 | inactive | inactive | inactive | inactive | inactive | inactive | inactive | inactive | inactive | inactive |
| COc1ncnc(NS(=O)(=O)c2ccc(N)cc2)c1OC | inactive | inactive | inactive | inactive | inactive | inactive | inactive | inactive | inactive | inactive |
| O=S(=O)(O)CCS | inactive | inactive | inactive | inactive | inactive | inactive | inactive | inactive | inactive | inactive |
| C#CCN[C@@H]1CCc2ccccc21 | inactive | inactive | inactive | inactive | inactive | inactive | inactive | inactive | inactive | inactive |
| COc1ccc(-c2ccc3cc(C(=O)O)ccc3c2)cc1C12CC3CC(CC(C3)C1)C2 | inactive | inactive | inactive | inactive | inactive | inactive | inactive | inactive | inactive | inactive |
| CNNCc1ccc(C(=O)NC(C)C)cc1 | inactive | inactive | inactive | inactive | inactive | inactive | inactive | inactive | inactive | inactive |
| N=C(N)c1ccc(OCCCCCOc2ccc(C(=N)N)cc2)cc1 | 757 nM (active) | 2.82 µM (active) | 1.69 µM (active) | 1350 nM (active) | 536 nM (active) | 1120 nM (active) | 1200 nM (active) | 601 nM (active) | 536 nM (active) | 1350 nM (active) |
| CN(C)CCc1c[nH]c2ccc(CS(=O)(=O)N3CCCC3)cc12 | inactive | inactive | inactive | inactive | inactive | inactive | inactive | inactive | inactive | inactive |
| COC(=O)Nc1nc2ccc(Sc3ccccc3)cc2[nH]1 | inactive | inactive | – | inactive | inactive | inactive | inactive | inactive | inactive | inactive |
| CN(C)c1ccc(C(=C2C=CC(=[N+](C)C)C=C2)c2ccc(N(C)C)cc2)cc1 | 239 nM (active) | 0.316 µM (active) | 0.601 µM (active) | 849 nM (active) | 239 nM (active) | 178 nM (active) | 675 nM (active) | 953 nM (active) | 338 nM (active) | 953 nM (active) |
| Cn1nnc2c(C(N)=O)ncn2c1=O | inactive | inactive | inactive | inactive | inactive | inactive | inactive | inactive | inactive | inactive |
| N[C@@H](C(=O)N[C@@H]1C(=O)N2C(C(=O)O)=C(Cl)CS[C@H]12)c1ccccc1 | inactive | inactive | inactive | inactive | inactive | inactive | inactive | inactive | inactive | inactive |
| CCCc1cc(C(N)=S)ccn1 | inactive | inactive | inactive | inactive | inactive | inactive | inactive | – | inactive | inactive |
| CCCN[C@H]1CCc2nc(N)sc2C1 | inactive | inactive | – | inactive | inactive | inactive | inactive | inactive | inactive | inactive |
| COc1ccc(C(=O)CC(=O)c2ccc(C(C)(C)C)cc2)cc1 | inactive | inactive | inactive | inactive | inactive | – | inactive | inactive | inactive | inactive |
| Cc1cccc(N(C)C(=S)Oc2ccc3ccccc3c2)c1 | inactive | inactive | – | inactive | inactive | inactive | inactive | inactive | inactive | inactive |
